Results filed as inconclusive are left out. Calls of active or inactive are those of the source. Unless noted, calls follow the shape of the dose curve; as a rule, active = well fitted curve in either direction with a large enough effect (not every such curve was filed as active); inconclusive = small, poorly fitted or top-dose-only effect, or another doubt; inactive = flat fitted curve, though single readings scatter.
Experiments:
[1] = AP1 Signaling Pathway (AID 357); details: ME-180 AP-1-bla reporter, EGF-induced, beta-lactamase ratio, 5 h; at 7.69 µM (top of the series) unless noted;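 also: ME-180 reporter cells stimulated with EGF at its EC50 level; % is scaled to controls: 0 for no effect and ±100 for the full control effect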
How it was run: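 AP-1-bla ME-180 cells, Opti-MEM + 0.5% dialyzed FBS, plated overnight 37 °C. Cpd titration + EC50 EGF, 5 h 37 °C. CCF4 2.5 h RT; ex 405, em 460/530 ratio → %activity, AC50.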

[2] = biological target: Cytochrome P450 1A2 (Homo sapiens) (UniProt P05177); test: p450-cyp1a2 (AID 410; calls by dose curve;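 also: -100% = full effect of reference inhibitor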)
How it was run: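 Read-out is luminescence from luciferin produced by CYP1A2 demethylation of Luciferin-ME (100uM, at Km). Detection reagent stopped the 60 min NADPH-dependent reaction; signals were normalized to 57 uM furafylline.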

[3] = NFAT Signaling Pathway (AID 444); details: Jurkat NFAT-bla M1, carbachol, beta-lactamase ratio, 5 h; at 7.69 µM (top of the series) unless noted;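 also: carbachol stimulus at about its EC50 of 1 µM final; % is scaled to controls: 0 for no effect and ±100 for the full control effect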
How it was run: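 Read-out: CCF4 FRET ratio (460 nm/530 nm) after 1 h RT dye loading, used for %activity and AC50 from titration series. Cells: Jurkat NFAT-β-lactamase/M1 line, treated with compound plus 1 uM carbachol for 5 h, 37 °C.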

[4] = Stat Signaling Pathway (AID 446); details: ME-180 (cervical carcinoma) SIE beta-lactamase reporter, IL-6 stimulated, 5 h; at 7.69 µM (top of the series) unless noted;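 also: ME-180 cervical cancer cells given 40 pM IL-6 alongside compound; SIE-controlled beta-lactamase reporter measured as 460/530 nm FRET emission ratio; % is scaled to controls: 0 for no effect and ±100 for the full control effect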
How it was run: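 FRET read-out (405 nm excitation, 460/530 nm emission) of a beta-lactamase reporter under a STAT-inducible element in ME-180 cervical carcinoma cells. Cells with compound receive 40 pM IL-6 for 5 h. Values are normalised to AC90 stimulation and AC90 JAK-inhibitor controls.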

[5] = biological target: Glucocorticoid receptor (Homo sapiens) (UniProt P04150); test: GR-GFP Redistribution (AID 450;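 active = compounds whose dose series gives a full or clear partial fitted curve of increased nuclear translocation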; also: potency is read from the fitted curve at half-maximal effect); details: U2OS GR-GFP nuclear translocation, laser cytometry, 2 h
[6] = biological target: Glucocorticoid receptor (Homo sapiens) (UniProt P04150); test: GR-EFC Redistribution (AID 451; calls by dose curve; also: potency is read from the fitted curve at half-maximal effect); details: CHO-K1 GR-EFC translocation, beta-gal luminescence, 2 h
How it was run: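 Translocation of GR-ED fusion to nuclear EA restores b-gal, read by luminescence after 1 h room-temperature detection. Engineered CHO-K1 biosensor cells, 1,000/well, exposed 2 h at 37 C to titrations up to 46 uM final.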

[7] = biological target: Mitogen-activated protein kinase 10 (Mus musculus) (UniProt Q61831); test: JNK3 AlphaScreen Assay (AID 530);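 also: kinase came from lysate of stimulated human HepG2 cells; signal reports phosphorylation of biotinylated GST-cJun 1-79 at Ser73 with 10 µM ATP; % is scaled to controls: 0 for no effect and ±100 for the full control effect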
How it was run: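 Kinase buffer: 20 mM Tris-HCl pH 7.6, 10 mM MgCl2, 1 mM DTT, 0.1 mM Na3VO4, 0.01% Tween-20; ATP 10 uM. Substrate biotin-GST-cJun(1-79), enzyme from activated HepG2 lysates. Detection by Ser73 phospho-antibody AlphaScreen.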

[8] = biological target: Guanine nucleotide-binding protein G(i) subunit alpha-1 (Homo sapiens) (UniProt P63096); test: qHTS Assay for Inhibitors of RGS12 GoLoco Motif Activity (Green Fluorophore) (AID 879; active = well fitted curve in the direction sought with a large enough effect; an effect the other way counts as inactive or inconclusive;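 also: 0% = labeled peptide with Gαi1 and full inhibition = labeled peptide alone without protein; negative values mean loss of peptide binding seen as reduced polarization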)
How it was run: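 A drop in FITC polarization marked displacement of the FITC-tagged RGS12 GoLoco peptide (10 nM) from Gαi1 (50 nM). Compounds were incubated 10 min at room temperature in Tris pH 7.5 buffer containing 150 mM NaCl, 0.1 mM GDP and 0.05% NP40; unlabeled peptide titration served as control.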

[9] = biological target: Muscarinic acetylcholine receptor M1 (Rattus norvegicus) (UniProt P08482); test: qHTS Assay for Antagonists of Acetylcholine Muscarinic M1 Receptor: Measurement of IP-One Response (AID 944; active = well fitted curve in the direction sought with a large enough effect; an effect the other way counts as inactive or inconclusive; also: nearly all actives have a fitted effect of over 75% in size)
How it was run: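 Antagonism was measured as loss of carbachol-driven (EC80) IP1 accumulation in CHO cells carrying rat M1, using a homogeneous IP-One TR-FRET kit read at 620 and 665 nm.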

[10] = biological target: Pyruvate kinase (Leishmania mexicana) (UniProt Q27686); test: qHTS Validation Assay for Inhibitors of Leishmania Mexicana Pyruvate Kinase (AID 945; active = well fitted curve in the direction sought with a large enough effect; an effect the other way counts as inactive or inconclusive;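 also: 0% = DMSO only neutral control wells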)
How it was run: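 Eight-point qHTS titrations in triplicate, data normalized to DMSO neutral control. Reaction: 0.2 nM LmPYK E451W mutant, 0.5 mM PEP, 0.1 mM ADP, 7 mM MgCl2, pH 7.2, one hour at room temperature; luminescent ATP detection.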

[11] = biological target: Pyruvate kinase PKM (Homo sapiens) (UniProt P14618); test: qHTS Assay for Activators of Human Muscle Pyruvate Kinase (AID 954; active = well fitted curve in the direction sought with a large enough effect, not every such curve was filed as active;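 also: 0% = uninhibited enzyme and -100% = no enzyme or full thiadiazolimine inhibition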)
How it was run: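 ATP production by PKM2 detected via luciferase luminescence after 1 h room-temperature reaction (0.1 nM enzyme, PEP at Km 0.5 mM, ADP 0.1 mM, pH 7.2 imidazole buffer). Inhibition scaled to no-enzyme control; activation referenced to 0.3 nM enzyme wells.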

[12] = biological target: Alpha-galactosidase A (Homo sapiens) (UniProt P06280); test: Counterscreen for Glucocerebrosidase Inhibitors: qHTS Assay for Human alpha-Galactosidase at pH 4.5 (AID 992; active = well fitted curve in the direction sought with a large enough effect; an effect the other way counts as inactive or inconclusive; also: 0% is about no effect)
How it was run: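 Fluorogenic 1536-well qHTS at pH 4.5 (citrate, Tween-20): 2 nM enzyme, 80 uM 4-MU-alpha-galactoside, 20 min room temperature, NaOH/glycine stop. Titration 0.7 nM to 77 uM, data normalized to no-enzyme and full-activity controls, Hill-fitted AC50.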

[13] = biological target: alpha-glucosidase (Oryza sativa, rice) (UniProt Q653V4); test: Counterscreen for Glucocerebrosidase Inhibitors: qHTS Assay for Rice alpha-Glucosidase at pH 5.0 (AID 997; active = well fitted curve in the direction sought with a large enough effect; an effect the other way counts as inactive or inconclusive;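 also: 0% = full activity with enzyme and -100% = basal without enzyme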)
How it was run: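 Endpoint fluorogenic assay at pH 5.0: compounds (0.7 nM to 77 uM) titrated against 4 nM rice enzyme and 400 uM 4-MU-alpha-glucoside for 20 min at room temperature; NaOH/glycine stop, read ex 365/em 440 nm, Hill-fitted AC50.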

[14] = biological target: 3',5'-cyclic-AMP phosphodiesterase 4B (Homo sapiens) (UniProt Q07343); test: qHTS Assay for Inhibitors of PDE-IV (AID 607; active = well fitted activation curve with a large enough effect in the main read-out, with a control signal flat, not every such curve was filed as active; also: % of control where 0% means no effect)
How it was run: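 Cell-based read-out of cAMP via a modified cyclic nucleotide-gated channel and membrane potential dye (535/590 nm) in HEK293 cells expressing PDE4 endogenously. Compounds tested up to 22.9 uM final; 100 uM RO 20-1724 reference.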

[15] = biological target: Cytochrome P450 2D6 (Homo sapiens) (UniProt P10635); test: qHTS Assay for Inhibitors and Substrates of Cytochrome P450 2D6 (AID 891; active = well fitted curve in the direction sought with a large enough effect; an effect the other way counts as inactive or inconclusive;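 also: luciferin methyl ether substrate demethylated by CYP2D6 with NADPH regeneration; % is scaled to controls: 0 for no effect and ±100 for the full control effect; nearly all actives have a fitted effect of over 60% in size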)
How it was run: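 Luminescent read-out of luciferin formed by 5 nM human CYP2D6 demethylating 30 uM Luciferin-ME EGE (Km level) over 60 min at room temperature after NADPH regeneration addition. Data normalized to full inhibition by 1.43 uM quinidine.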

[16] = biological target: Cytochrome P450 2C19 (Homo sapiens) (UniProt P33261); test: qHTS Assay for Inhibitors and Substrates of Cytochrome P450 2C19 (AID 899; active = well fitted curve in the direction sought with a large enough effect; an effect the other way counts as inactive or inconclusive; also: % is scaled to controls: 0 for no effect and ±100 for the full control effect; nearly all actives have a fitted effect of over 60% in size)
How it was run: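 5nM enzyme + 10uM Luciferin-H EGE (=KM), 50mM KPO4; cpd pin-transferred, 10 min 37C; NADPH regen, 60 min 37C; stopped w/ luciferin detection reagent, 20 min; luminescence. Normalized to 57uM ketoconazole (AC100).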

[17] = biological target: Cytochrome P450 3A4 (Homo sapiens) (UniProt P08684); test: qHTS Assay for Activators of Cytochrome P450 3A4 (AID 885; active = well fitted curve in the direction sought with a large enough effect; an effect the other way counts as inactive or inconclusive; also: nearly all actives have a fitted effect of over 65% in size)
How it was run: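 Luminescent readout of luciferin formed from 25 uM Luciferin-PPXE (KM level) by 20 nM CYP3A4 in 200 mM KPO4, with 60 min NADPH-driven reaction at room temperature after 10 min compound exposure. Ketoconazole (57 uM) defined 100% inhibition.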

[18] = qHTS Assay for Identification of Small Molecule Antagonists for NFkB Signaling Pathway (AID 895; active = well fitted inhibition curve with a large enough effect in the signal ratio, with a control signal flat, not every such curve was filed as active; the % refers to the signal ratio; also: % is scaled to controls: 0 for no effect and ±100 for the full control effect)
How it was run: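 Beta-lactamase reporter read-out (460 and 530 nm emission ratio, 405 nm excitation, 2 hrs substrate loading RT) after 5 hr stimulation with 10 pM TNF alpha in compound-treated NFkB-bla ME-180 cells in low-serum medium.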

[19] = qHTS Assay for Identification of Small Molecule Agonists for Thrombopoietin (TPO) Signaling Pathway (AID 917; active = well fitted curve in the direction sought with a large enough effect; an effect the other way counts as inactive or inconclusive; also: % is scaled to controls: 0 for no effect and ±100 for the full control effect)
How it was run: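 First, Ba/F3 cells with human TPO receptor were held overnight without IL-3. Next, compounds and TPO (26 pM final) were added. After 24 hrs at 37 C, luciferase detection reagent was added and luminescence measured following 10 min at room temperature.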

[20] = biological target: Muscarinic acetylcholine receptor M1 (Rattus norvegicus) (UniProt P08482); test: qHTS Assay for Antagonists of Acetylcholine Muscarinic M1 Receptor: Kinetic Measurement of Intracellular Calcium Response (AID 943; active = well fitted curve in the direction sought with a large enough effect; an effect the other way counts as inactive or inconclusive;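 also: Fluo-4 calcium signal as peak divided by basal fluorescence over 4 min; nearly all actives have a fitted effect of over 75% in size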)
How it was run: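 Quantitative HTS in CHO-M1 (rat receptor) cells: 10 min compound exposure ahead of 100 nM carbachol, Fluo-4 fluorescence followed 4 min, value expressed as peak-to-basal ratio.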

Cytochrome P450 1A2 (Homo sapiens), sequence (P05177 whole entry, looked up): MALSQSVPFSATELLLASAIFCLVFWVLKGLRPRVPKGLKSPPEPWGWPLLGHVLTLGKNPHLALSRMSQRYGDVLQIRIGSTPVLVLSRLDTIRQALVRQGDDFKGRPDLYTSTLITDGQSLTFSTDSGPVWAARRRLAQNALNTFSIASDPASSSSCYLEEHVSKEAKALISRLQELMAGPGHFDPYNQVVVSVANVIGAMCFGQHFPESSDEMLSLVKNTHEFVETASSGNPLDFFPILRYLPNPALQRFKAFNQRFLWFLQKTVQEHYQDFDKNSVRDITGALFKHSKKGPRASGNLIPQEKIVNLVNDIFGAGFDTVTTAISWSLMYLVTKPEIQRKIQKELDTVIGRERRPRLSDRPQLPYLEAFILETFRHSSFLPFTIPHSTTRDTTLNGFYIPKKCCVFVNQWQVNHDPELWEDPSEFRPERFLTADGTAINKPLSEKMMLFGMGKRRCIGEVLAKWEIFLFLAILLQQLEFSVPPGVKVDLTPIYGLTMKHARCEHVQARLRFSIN
Alpha-galactosidase A (Homo sapiens), sequence (P06280 whole entry, looked up): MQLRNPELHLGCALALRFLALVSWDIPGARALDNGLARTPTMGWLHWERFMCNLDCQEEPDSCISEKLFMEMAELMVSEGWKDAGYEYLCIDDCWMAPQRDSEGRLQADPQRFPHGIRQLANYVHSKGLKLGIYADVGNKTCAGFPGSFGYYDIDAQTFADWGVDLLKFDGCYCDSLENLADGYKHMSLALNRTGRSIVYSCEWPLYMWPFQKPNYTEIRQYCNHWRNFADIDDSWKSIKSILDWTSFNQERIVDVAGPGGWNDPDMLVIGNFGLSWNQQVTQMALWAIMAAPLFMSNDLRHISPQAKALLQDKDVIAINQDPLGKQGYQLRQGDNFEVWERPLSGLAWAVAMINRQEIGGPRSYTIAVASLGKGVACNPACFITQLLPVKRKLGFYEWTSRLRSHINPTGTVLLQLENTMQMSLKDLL
Glucocorticoid receptor (Homo sapiens), sequence (P04150 whole entry, looked up, the tested form may be a part): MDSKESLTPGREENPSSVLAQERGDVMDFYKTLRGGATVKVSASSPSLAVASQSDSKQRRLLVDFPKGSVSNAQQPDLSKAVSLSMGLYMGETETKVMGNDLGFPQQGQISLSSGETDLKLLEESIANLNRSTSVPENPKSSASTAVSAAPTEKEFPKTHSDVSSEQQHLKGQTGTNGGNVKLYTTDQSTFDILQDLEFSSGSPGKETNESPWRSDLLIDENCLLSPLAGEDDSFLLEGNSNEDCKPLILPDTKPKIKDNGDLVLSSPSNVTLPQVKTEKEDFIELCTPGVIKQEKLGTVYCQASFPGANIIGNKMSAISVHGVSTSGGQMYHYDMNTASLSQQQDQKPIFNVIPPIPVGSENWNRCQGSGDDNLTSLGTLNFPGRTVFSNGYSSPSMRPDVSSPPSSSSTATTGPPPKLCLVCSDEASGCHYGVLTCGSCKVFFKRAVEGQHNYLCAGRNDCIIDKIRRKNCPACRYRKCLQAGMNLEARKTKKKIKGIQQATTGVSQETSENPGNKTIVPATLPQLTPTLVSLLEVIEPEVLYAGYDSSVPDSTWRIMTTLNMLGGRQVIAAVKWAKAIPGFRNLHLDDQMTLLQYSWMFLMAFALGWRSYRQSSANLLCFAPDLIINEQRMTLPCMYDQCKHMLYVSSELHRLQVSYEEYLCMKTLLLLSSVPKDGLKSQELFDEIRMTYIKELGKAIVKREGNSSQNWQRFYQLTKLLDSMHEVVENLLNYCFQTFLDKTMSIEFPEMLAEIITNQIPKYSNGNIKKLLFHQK
3',5'-cyclic-AMP phosphodiesterase 4B (Homo sapiens), sequence (Q07343 whole entry, looked up): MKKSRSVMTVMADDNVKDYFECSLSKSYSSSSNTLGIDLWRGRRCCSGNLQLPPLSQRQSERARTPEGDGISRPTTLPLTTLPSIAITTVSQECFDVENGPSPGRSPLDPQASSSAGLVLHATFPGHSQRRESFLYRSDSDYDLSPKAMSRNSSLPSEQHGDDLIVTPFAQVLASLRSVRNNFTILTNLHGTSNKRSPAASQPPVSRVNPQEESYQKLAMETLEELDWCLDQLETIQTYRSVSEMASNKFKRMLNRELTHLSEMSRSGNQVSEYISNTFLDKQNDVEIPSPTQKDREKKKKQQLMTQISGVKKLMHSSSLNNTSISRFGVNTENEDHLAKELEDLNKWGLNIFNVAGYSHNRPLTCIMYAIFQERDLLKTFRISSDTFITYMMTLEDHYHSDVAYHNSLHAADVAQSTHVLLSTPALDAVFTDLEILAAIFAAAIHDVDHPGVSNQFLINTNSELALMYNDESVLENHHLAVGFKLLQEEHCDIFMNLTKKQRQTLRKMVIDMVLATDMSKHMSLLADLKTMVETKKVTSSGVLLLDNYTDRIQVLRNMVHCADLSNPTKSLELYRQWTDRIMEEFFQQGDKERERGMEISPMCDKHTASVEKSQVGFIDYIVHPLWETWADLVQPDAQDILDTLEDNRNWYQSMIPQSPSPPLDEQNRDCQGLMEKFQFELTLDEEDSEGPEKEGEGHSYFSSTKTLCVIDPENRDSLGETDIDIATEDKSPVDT
Pyruvate kinase PKM (Homo sapiens), sequence (P14618 whole entry, looked up): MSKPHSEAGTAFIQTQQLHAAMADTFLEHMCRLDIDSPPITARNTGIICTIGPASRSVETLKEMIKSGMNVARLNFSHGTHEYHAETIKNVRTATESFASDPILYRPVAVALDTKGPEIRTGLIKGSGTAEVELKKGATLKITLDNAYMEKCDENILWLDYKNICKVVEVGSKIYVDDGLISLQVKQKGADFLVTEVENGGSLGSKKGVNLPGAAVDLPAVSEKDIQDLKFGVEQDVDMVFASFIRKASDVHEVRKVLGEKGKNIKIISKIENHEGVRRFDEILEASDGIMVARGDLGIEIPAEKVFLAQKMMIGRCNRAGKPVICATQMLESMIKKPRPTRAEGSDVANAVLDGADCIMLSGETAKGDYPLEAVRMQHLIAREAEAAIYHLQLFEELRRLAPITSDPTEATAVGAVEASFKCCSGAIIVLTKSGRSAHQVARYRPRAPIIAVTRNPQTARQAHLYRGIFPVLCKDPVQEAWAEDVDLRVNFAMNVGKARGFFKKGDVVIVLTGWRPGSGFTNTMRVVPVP
Cytochrome P450 2D6 (Homo sapiens), sequence (P10635 whole entry, looked up): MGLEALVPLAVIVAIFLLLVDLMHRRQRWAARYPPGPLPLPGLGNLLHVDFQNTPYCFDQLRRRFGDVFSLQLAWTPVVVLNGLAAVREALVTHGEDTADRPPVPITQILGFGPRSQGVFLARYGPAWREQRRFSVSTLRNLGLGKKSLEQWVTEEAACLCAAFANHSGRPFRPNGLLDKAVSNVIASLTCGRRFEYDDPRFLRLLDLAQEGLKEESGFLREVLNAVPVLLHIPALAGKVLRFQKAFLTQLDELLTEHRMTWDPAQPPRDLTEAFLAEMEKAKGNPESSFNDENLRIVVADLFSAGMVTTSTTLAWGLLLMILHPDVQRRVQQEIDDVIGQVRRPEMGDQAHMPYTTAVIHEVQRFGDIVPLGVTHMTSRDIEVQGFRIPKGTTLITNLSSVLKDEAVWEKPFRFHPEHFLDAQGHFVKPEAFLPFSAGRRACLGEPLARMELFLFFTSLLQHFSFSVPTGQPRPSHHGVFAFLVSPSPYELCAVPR
Muscarinic acetylcholine receptor M1 (Rattus norvegicus), sequence (P08482 whole entry, looked up): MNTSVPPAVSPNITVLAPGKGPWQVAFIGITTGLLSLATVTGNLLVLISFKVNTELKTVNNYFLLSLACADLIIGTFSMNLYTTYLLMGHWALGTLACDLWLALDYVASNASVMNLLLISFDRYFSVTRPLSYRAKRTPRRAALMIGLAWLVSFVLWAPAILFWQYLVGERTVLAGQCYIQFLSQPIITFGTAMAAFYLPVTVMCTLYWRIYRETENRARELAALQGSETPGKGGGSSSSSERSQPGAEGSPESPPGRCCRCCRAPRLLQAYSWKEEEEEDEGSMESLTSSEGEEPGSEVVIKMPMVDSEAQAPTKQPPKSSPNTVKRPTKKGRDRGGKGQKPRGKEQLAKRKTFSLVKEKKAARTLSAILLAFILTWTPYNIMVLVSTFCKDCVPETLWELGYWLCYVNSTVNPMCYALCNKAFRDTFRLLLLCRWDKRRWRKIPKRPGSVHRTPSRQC
Pyruvate kinase (Leishmania mexicana), sequence (Q27686 2-499 E452W): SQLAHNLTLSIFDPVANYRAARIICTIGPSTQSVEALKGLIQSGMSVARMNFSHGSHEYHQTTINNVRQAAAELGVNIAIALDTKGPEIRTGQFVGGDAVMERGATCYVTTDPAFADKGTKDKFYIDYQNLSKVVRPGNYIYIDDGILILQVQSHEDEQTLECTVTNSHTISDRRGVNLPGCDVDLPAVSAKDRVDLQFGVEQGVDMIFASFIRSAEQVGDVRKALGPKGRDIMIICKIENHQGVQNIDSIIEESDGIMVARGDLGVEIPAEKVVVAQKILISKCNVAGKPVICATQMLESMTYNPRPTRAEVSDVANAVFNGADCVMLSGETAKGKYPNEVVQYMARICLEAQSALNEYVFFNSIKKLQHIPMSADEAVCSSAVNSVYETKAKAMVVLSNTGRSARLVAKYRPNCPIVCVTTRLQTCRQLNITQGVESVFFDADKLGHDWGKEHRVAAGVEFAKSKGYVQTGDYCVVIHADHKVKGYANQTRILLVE
Cytochrome P450 2C19 (Homo sapiens), sequence (P33261 whole entry, looked up): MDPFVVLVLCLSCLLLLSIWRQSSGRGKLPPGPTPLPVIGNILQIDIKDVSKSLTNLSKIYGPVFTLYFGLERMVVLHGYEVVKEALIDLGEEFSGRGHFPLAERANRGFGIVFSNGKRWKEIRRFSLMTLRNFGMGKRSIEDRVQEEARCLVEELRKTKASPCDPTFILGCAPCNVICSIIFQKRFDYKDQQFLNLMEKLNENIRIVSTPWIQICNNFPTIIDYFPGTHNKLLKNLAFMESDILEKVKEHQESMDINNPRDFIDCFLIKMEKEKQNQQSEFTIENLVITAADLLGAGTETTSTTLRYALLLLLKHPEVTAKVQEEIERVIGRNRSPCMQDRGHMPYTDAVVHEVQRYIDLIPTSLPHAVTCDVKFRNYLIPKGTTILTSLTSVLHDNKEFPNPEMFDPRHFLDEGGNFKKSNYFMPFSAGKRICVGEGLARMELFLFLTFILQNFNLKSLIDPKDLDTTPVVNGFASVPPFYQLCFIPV

Nc1nc(Cl)nc2c1ncn2[C@@H]1O[C@@H](CO)[C@@H](O)[C@H]1O
inactive: activity change, negative = inhibition [1] -7.62% [at 38 µM] | Potency [2] | activity change, negative = inhibition [3] 2.55% [at 38 µM] | activity, negative = inhibition [4] 7.39% [at 38 µM] | Potency [5] > 46 µM | Potency [6] > 46 µM | Potency [7] | outcome [8] | Potency [9] | outcome [10] | outcome [11] | outcome [12] | Potency [13]

CC(=O)OCC(=O)[C@@]1(O)CC[C@@H]2[C@@H]3CCC4=CC(=O)CC[C@@]4(C)[C@H]3C(=O)C[C@]21C
inactive: activity change, negative = inhibition [1] 4.78% [at 38 µM] | Potency [2] | activity change, negative = inhibition [3] 5.8% [at 38 µM] | activity, negative = inhibition [4] -12.6% [at 38 µM] | Potency [6] > 46 µM | Potency [7] | Potency [14] | Potency [15] | Potency [16]

NC(N)=NCCSSCCN=C(N)N
inactive: activity change, negative = inhibition [1] -8.04% [at 38 µM] | Potency [2] | activity change, negative = inhibition [3] -8.54% [at 38 µM] | activity, negative = inhibition [4] -24.3% [at 38 µM] | Potency [5] > 46 µM | Potency [6] > 46 µM | Potency [14] | Potency [15]

C[C@@H]1C[C@H]2[C@H]3C[C@@H](F)C4=CC(=O)C=C[C@]4(C)[C@@]3(Cl)[C@@H](O)C[C@@]2(C)[C@@H]1C(=O)COC(=O)C(C)(C)C
inactive: activity change, negative = inhibition [1] -11.4% [at 17.2 µM] | Potency [2] | activity change, negative = inhibition [3] -26.1% [at 17.2 µM] | activity, negative = inhibition [4] -9.29% [at 17.2 µM] | Potency [7] | Potency [14] | Potency [17]

OC[C@@H]1O[C@@H](n2cnc3c(N[C@@H]4C[C@@H]5CC[C@H]4C5)ncnc32)[C@@H](O)[C@H]1O
inactive: activity change, negative = inhibition [1] -1.94% [at 38 µM] | Potency [2] | activity change, negative = inhibition [3] 8.03% [at 38 µM] | activity, negative = inhibition [4] 24.8% [at 38 µM] | Potency [5] > 46 µM | Potency [6] > 46 µM | Potency [14] | outcome [8] | Potency [18] | outcome [19] | Potency [20] | Potency [9] | outcome [10] | outcome [11] | outcome [12] | Potency [13]

Nc1ccn([C@H]2CC[C@H](CO)O2)c(=O)n1
inactive: activity change, negative = inhibition [1] 15.8% [at 38 µM] | Potency [2] | activity change, negative = inhibition [3] 5.71% [at 38 µM] | activity, negative = inhibition [4] -0.228% [at 38 µM] | Potency [7] | Potency [14] | Potency [15] | Potency [16]

N[C@@H]1C=CC=C(C(=O)O)C1
inactive: activity change, negative = inhibition [1] -1.23% [at 38 µM] | Potency [2] | activity change, negative = inhibition [3] 5.33% [at 38 µM] | activity, negative = inhibition [4] 16.2% [at 38 µM] | Potency [5] > 46 µM | Potency [6] > 46 µM | Potency [14] | Potency [18] | outcome [19] | Potency [20] | outcome [10] | outcome [11] | outcome [12] | Potency [13]

From PubChem BioAssay (NCATS)
